# Several values for one entry are separate records, joined by “and”; a condition that tells them apart may be missing. Equal values may be shown once. Inconclusive results are not listed. A call without a number means that no potency is given here. A number with no mark means an inactive call. Activity calls are given as the source filed them. Calls come from the whole dose curve; as a rule, active = well fitted curve in the direction sought with a large enough effect; inconclusive = small, poorly fitted or top-dose-only effect, or another doubt; inactive = no such curve, though single readings can be large; an effect the other way counts as inactive or inconclusive.
# Columns and labels:
# MCC-13 = test: qHTS assay to identify novel small-molecules to repurpose for Merkel cell carcinoma treatment (AID 1296009); conditions: MCC and control cell lines, CellTiter-Glo viability, 72 h; series mostly up to 46 µM; note: nearly all actives have a fitted effect of over 60% in size; note: potency is the fitted concentration of half-maximal effect
# Method in brief: (§1)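 After compound transfer in DMSO, plates were kept 72 hr at 37 degree celsius. Luminescent ATP signal from CellTiter-Glo served as viability measure, normalized against DMSO and no-cell controls.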
# MCC-26 = test: as above; conditions: MCC and control cell lines, CellTiter-Glo viability, 72 h; series mostly up to 46 µM
# Method in brief: as §1
# MKL-1 = test: as above; conditions: MCC and control cell lines, CellTiter-Glo viability, 72 h; series mostly up to 46 µM
# Method in brief: as §1
# MKL-2 = test: as above; conditions: MCC and control cell lines, CellTiter-Glo viability, 72 h; series mostly up to 46 µM
# Method in brief: as §1
# UISO = test: as above; conditions: MCC and control cell lines, CellTiter-Glo viability, 72 h; series mostly up to 46 µM
# Method in brief: as §1
# WaGa = test: as above; conditions: MCC and control cell lines, CellTiter-Glo viability, 72 h; series mostly up to 46 µM
# Method in brief: as §1
# C33A = test: Primary qHTS to identify gynecologic anti-cancer compounds using libraries of approved drugs and bioactive compounds (AID 1345084); conditions: Gynecologic cancer cell panel viability, ATPlite luminescence, 48 h; series mostly up to 57.5 µM; note: nearly all actives have a fitted effect of over 55% in size
# Method in brief: (§2)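 Cytotoxicity screen measuring ATP content by luciferase luminescence. Each compound is applied at five concentrations for 48 h at 37 C with 5% CO2.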
# CAOV3 = test: as above; conditions: Gynecologic cancer cell panel viability, ATPlite luminescence, 48 h; series mostly up to 57.5 µM
# Method in brief: as §2
# CASKI = test: as above; conditions: Gynecologic cancer cell panel viability, ATPlite luminescence, 48 h; series mostly up to 57.5 µM
# Method in brief: as §2
# Es-2 = test: as above; conditions: Gynecologic cancer cell panel viability, ATPlite luminescence, 48 h; series mostly up to 57.5 µM
# Method in brief: as §2
# HeLa = test: as above; conditions: Gynecologic cancer cell panel viability, ATPlite luminescence, 48 h; series mostly up to 57.5 µM
# Method in brief: as §2
# Hek293T = test: as above; conditions: Gynecologic cancer cell panel viability, ATPlite luminescence, 48 h, control line for the selectivity index; series mostly up to 57.5 µM
# Method in brief: as §2
# JEG-3 = test: as above; conditions: Gynecologic cancer cell panel viability, ATPlite luminescence, 48 h; series mostly up to 57.5 µM
# Method in brief: as §2
# OV90 = test: as above; conditions: Gynecologic cancer cell panel viability, ATPlite luminescence, 48 h; series mostly up to 57.5 µM
# Method in brief: as §2
# PA-1 = test: as above; conditions: Gynecologic cancer cell panel viability, ATPlite luminescence, 48 h; series mostly up to 57.5 µM
# Method in brief: as §2
# SKOV3 = test: as above; conditions: Gynecologic cancer cell panel viability, ATPlite luminescence, 48 h; series mostly up to 57.5 µM
# Method in brief: as §2
# Tov-21-G = test: as above; conditions: Gynecologic cancer cell panel viability, ATPlite luminescence, 48 h; series mostly up to 57.5 µM
# Method in brief: as §2
# Tov112D = test: as above; conditions: Gynecologic cancer cell panel viability, ATPlite luminescence, 48 h; series mostly up to 57.5 µM
# Method in brief: as §2
# [1] = Drug repurposing screens with cells derived from glioblastoma tumor samples (AID 1345199); conditions: GBM patient neurospheres viability, ATP luminescence, 48 h; note: nearly all actives have a fitted effect of over 40% in size; note: potency is the fitted concentration of half-maximal effect
# Method in brief: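 Four patient lines of CD133+ GBM neurospheres were screened at several concentrations; hits were retested in those lines plus three slower-growing GBM lines, using 48-hour treatment and ATP-based viability.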
# NIH3T3 = test: qHTS assay to identify novel small-molecules to repurpose for Merkel cell carcinoma treatment (AID 1296009); conditions: MCC and control cell lines, CellTiter-Glo viability, 72 h; at 44.8 µM (top of the series) unless noted; note: nearly all actives have a fitted effect of over 60% in size; note: potency is the fitted concentration of half-maximal effect
# Method in brief: as §1
# [2] = at 21.2 µM (top of the series), tumour line B
# [3] = at 21.2 µM (top of the series), tumour line D
# [4] = at 21.3 µM (top of the series), tumour line A
# [5] = at 20 µM (top of the series), tumour line C
# [6] = at 45.9 µM (top of the series), tumour line B
# [7] = at 45.9 µM (top of the series), tumour line D
# [8] = at 46.1 µM (top of the series), tumour line C
structure (smiles),measurement,setting,value
CCN(CC)C(=O)N1CCN(C)CC1,Potency,MCC-13,inactive
same,Potency,MCC-26,inactive
same,Potency,MKL-1,inactive
same,Potency,MKL-2,inactive
same,Potency,UISO,inactive
same,Potency,WaGa,inactive
same,Potency,C33A,inactive
same,Potency,CAOV3,inactive
same,Potency,CASKI,inactive
same,Potency,Es-2,inactive
same,Potency,HeLa,inactive
same,Potency,Hek293T,inactive
same,Potency,JEG-3,inactive
same,Potency,OV90,inactive
same,Potency,PA-1,inactive
same,Potency,SKOV3,inactive
same,Potency,Tov-21-G,inactive
same,Potency,Tov112D,inactive
same,"activity, negative = cell killing",[1]; [2],-9.76%
same,"activity, negative = cell killing",[1]; [3],-28.5%
same,"activity, negative = cell killing",[1]; [4],-8.09%
CC[C@@H](CO)NCCN[C@@H](CC)CO,Potency,MCC-13,inactive
same,Potency,MCC-26,inactive
same,Potency,MKL-1,inactive
same,Potency,MKL-2,inactive
same,outcome,NIH3T3,inactive
same,Potency,UISO,inactive
same,Potency,WaGa,inactive
same,Potency,C33A,inactive
same,Potency,CAOV3,inactive
same,Potency,CASKI,inactive
same,Potency,Es-2,inactive
same,Potency,HeLa,inactive
same,Potency,Hek293T,inactive
same,Potency,JEG-3,inactive
same,Potency,OV90,inactive
same,Potency,PA-1,inactive
same,Potency,SKOV3,inactive
same,Potency,Tov-21-G,inactive
same,Potency,Tov112D,inactive
same,"activity, negative = cell killing",[1]; [5],12.9%
same,"activity, negative = cell killing",[1]; [2],2%
same,"activity, negative = cell killing",[1]; [3],-7.59%
same,"activity, negative = cell killing",[1]; [4],-22%
Cc1ccc(C(=O)C(C)CN2CCCCC2)cc1 (stereo unspecified),Potency,MCC-13,inactive
same,Potency,MCC-26,inactive
same,Potency,MKL-1,inactive
same,Potency,MKL-2,10.6 µM (active)
same,outcome,NIH3T3,inactive
same,Potency,UISO,inactive
same,Potency,C33A,inactive
same,Potency,CAOV3,inactive
same,Potency,CASKI,inactive
same,Potency,Es-2,inactive
same,Potency,HeLa,inactive
same,Potency,Hek293T,inactive
same,Potency,JEG-3,inactive
same,Potency,OV90,inactive
same,Potency,PA-1,inactive
same,Potency,SKOV3,inactive
same,Potency,Tov-21-G,inactive
same,Potency,Tov112D,inactive
same,"activity, negative = cell killing",[1]; [6],-5.6% and -9.58%
same,"activity, negative = cell killing",[1]; [7],-3.01% and -24.6%
same,"activity, negative = cell killing",[1]; [8],4.06% and 1.53%
COc1cc2c(cc1OC)[C@@H]1CC(=O)[C@@H](CC(C)C)CN1CC2,Potency,MCC-13,inactive
same,Potency,MCC-26,inactive
same,Potency,MKL-1,inactive
same,Potency,MKL-2,inactive
same,outcome,NIH3T3,inactive
same,Potency,UISO,inactive
same,Potency,WaGa,inactive
same,Potency,C33A,inactive
same,Potency,CASKI,inactive
same,Potency,Es-2,inactive
same,Potency,HeLa,inactive
same,Potency,Hek293T,inactive
same,Potency,JEG-3,inactive
same,Potency,OV90,inactive
same,Potency,PA-1,inactive
same,Potency,SKOV3,inactive
same,Potency,Tov-21-G,inactive
same,Potency,Tov112D,inactive
same,"activity, negative = cell killing",[1]; [8],1.4%
same,Potency,[1]; tumour line A,28.2 µM (active)
CC(=O)OCC(=O)[C@@]1(OC(C)=O)[C@@H](C)C[C@H]2[C@@H]3C[C@H](F)C4=CC(=O)C=C[C@]4(C)[C@@]3(F)[C@@H](O)C[C@@]21C,Potency,MCC-13,inactive
same,Potency,MCC-26,inactive
same,Potency,MKL-1,inactive
same,Potency,MKL-2,inactive
same,Potency,UISO,inactive
same,Potency,WaGa,inactive
same,Potency,C33A,inactive
same,Potency,CAOV3,inactive
same,Potency,CASKI,inactive
same,Potency,Es-2,inactive
same,Potency,HeLa,inactive
same,Potency,Hek293T,inactive
same,Potency,JEG-3,inactive
same,Potency,OV90,inactive
same,Potency,PA-1,inactive
same,Potency,SKOV3,inactive
same,Potency,Tov-21-G,inactive
same,Potency,Tov112D,inactive
same,"activity, negative = cell killing",[1]; [6],-11.4%
same,"activity, negative = cell killing",[1]; [7],4.06%
same,"activity, negative = cell killing",[1]; [8],-10.3%
COC(=O)CCc1ccc(OCC(O)CNC(C)C)cc1 (stereo unspecified),Potency,MCC-13,inactive
same,Potency,MCC-26,inactive
same,Potency,MKL-1,inactive
same,Potency,MKL-2,inactive
same,Potency,UISO,inactive
same,Potency,WaGa,inactive
same,Potency,C33A,inactive
same,Potency,CAOV3,inactive
same,Potency,CASKI,inactive
same,Potency,Es-2,inactive
same,Potency,HeLa,inactive
same,Potency,Hek293T,inactive
same,Potency,JEG-3,inactive
same,Potency,OV90,inactive
same,Potency,PA-1,inactive
same,Potency,SKOV3,inactive
same,Potency,Tov-21-G,inactive
same,Potency,Tov112D,inactive
same,"activity, negative = cell killing",[1]; [6],-6.72%
same,"activity, negative = cell killing",[1]; [7],-12.4%
same,"activity, negative = cell killing",[1]; [8],-12.3%
Cc1c(N(C)CS(=O)(=O)O)c(=O)n(-c2ccccc2)n1C,Potency,MCC-13,inactive
same,Potency,MCC-26,inactive
same,Potency,MKL-1,inactive
same,Potency,MKL-2,inactive
same,outcome,NIH3T3,inactive
same,Potency,UISO,inactive
same,Potency,WaGa,inactive
same,Potency,C33A,inactive
same,Potency,CAOV3,inactive
same,Potency,CASKI,inactive
same,Potency,Es-2,inactive
same,Potency,JEG-3,inactive
same,Potency,OV90,inactive
same,Potency,SKOV3,inactive
same,"activity, negative = cell killing",[1]; [5],-2.96%
same,"activity, negative = cell killing",[1]; [2],-9.28%
same,"activity, negative = cell killing",[1]; [3],-9.47%
same,"activity, negative = cell killing",[1]; [4],-23.9%
CN(C)CCOc1ccccc1Cc1ccccc1,Potency,MCC-13,inactive
same,Potency,MCC-26,inactive
same,Potency,MKL-1,inactive
same,Potency,MKL-2,inactive
same,Potency,UISO,inactive
same,Potency,WaGa,inactive
same,Potency,C33A,inactive
same,Potency,CAOV3,inactive
same,Potency,CASKI,inactive
same,Potency,Es-2,inactive
same,Potency,HeLa,inactive
same,Potency,Hek293T,inactive
same,Potency,JEG-3,inactive
same,Potency,OV90,inactive
same,Potency,PA-1,inactive
same,Potency,SKOV3,inactive
same,Potency,Tov-21-G,inactive
same,Potency,Tov112D,inactive
same,"activity, negative = cell killing",[1]; [6],-0.223%
same,"activity, negative = cell killing",[1]; [7],-22.7%
same,"activity, negative = cell killing",[1]; [8],-17.3%
O=C1c2ccccc2C(=O)C1c1ccccc1,Potency,MCC-13,inactive
same,Potency,MCC-26,inactive
same,Potency,MKL-1,inactive
same,Potency,MKL-2,inactive
same,outcome,NIH3T3,inactive
same,Potency,UISO,inactive
same,Potency,WaGa,inactive
same,Potency,C33A,inactive
same,Potency,CAOV3,inactive
same,Potency,CASKI,inactive
same,Potency,Es-2,inactive
same,Potency,HeLa,inactive
same,Potency,Hek293T,inactive
same,Potency,JEG-3,inactive
same,Potency,OV90,inactive
same,Potency,PA-1,inactive
same,Potency,Tov-21-G,inactive
same,Potency,Tov112D,inactive
same,"activity, negative = cell killing",[1]; [5],22.2%
same,"activity, negative = cell killing",[1]; [2],-2.67%
same,"activity, negative = cell killing",[1]; [3],-10.9%
CC(Cc1cccc(C(F)(F)F)c1)NCCOC(=O)c1ccccc1 (stereo unspecified),Potency,MCC-13,inactive
same,Potency,MCC-26,inactive
same,Potency,MKL-1,inactive
same,Potency,MKL-2,inactive
same,outcome,NIH3T3,inactive
same,Potency,UISO,inactive
same,Potency,WaGa,inactive
same,Potency,C33A,inactive
same,Potency,CAOV3,inactive
same,Potency,CASKI,inactive
same,Potency,Es-2,inactive
same,Potency,HeLa,inactive
same,Potency,Hek293T,inactive
same,Potency,JEG-3,inactive
same,Potency,OV90,inactive
same,Potency,PA-1,inactive
same,Potency,SKOV3,inactive
same,Potency,Tov-21-G,inactive
same,Potency,Tov112D,inactive
